BaF3 parental: counter-screen for JAK2V617F inhibitors: parental Ba/F3 viability inhibitors; CellTiter-Glo ATP luminescence; 220,000 tested, 1.1% active; inhibition, % at 5.6 µM;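 active = inhibition above a per-campaign cutoff, the mean inhibition of all tested compounds plus 3 SD, cut at about 27% in these data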;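 also: 0% = DMSO wells and 100% = JAK Inhibitor I control wells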
IEC-6 cytotox: kills IEC-6 intestinal cells in KLF5 counter-screen. 290,000 tested, 0.78% active. inhibition, % at 5 µM. IEC-6 cytotoxicity, luminescence viability. AID 1825; in the data active = inhibition above about 22%;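 also: 0% = plate median of test compound wells and 100% = cytotoxic reference compound wells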
KLF5 inhibitor: inhibitors of KLF5 expression | 290,000 tested, 0.23% active | inhibition, % at 5 µM | DLD-1 KLF5 promoter-luciferase reporter, luminescence;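 active = inhibition above a per-plate limit of that plate's mean compound inhibition plus 3 SD, cut at about 60% in these data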;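 also: 0% = DMSO wells and 100% = LY294002 at 200 µM; higher means less KLF5 promoter-driven luciferase light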
APP transl inh: APP translation inhibition | 190,000 tested, 0.82% active | SH-SY5Y APP 5'UTR-luciferase reporter, luminescence | AID 1285 | inhibition, % at 2 µM;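 active = inhibition above a set limit, derived from the sample mean plus 3 SD, cut at about 45% in these data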
Ba/F3 V617F tox: loss of viability in JAK2V617F-driven Ba/F3 cells; Ba/F3 EpoR-JAK2V617F viability, ATP luminescence; 220,000 tested, 1.1% active; inhibition, % at 5.6 µM;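 active = inhibition above the campaign mean plus 3 SD over all tested compounds, cut at about 24% in these data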;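 also: cytokine-independent growth of Ba/F3 cells driven by EpoR plus mutant JAK2; 0% = DMSO-treated cells and 100% = JAK inhibitor I control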
Numbers without * were called inactive; / = no result shown. The list is not random: actives were taken first. Their share in the collection is about 1.8%.

SMILES	BaF3 parental	IEC-6 cytotox	KLF5 inhibitor	APP transl inh	Ba/F3 V617F tox
Cc1nnc(N/N=C/c2ccc(Br)cc2)n1N	/	-2	-35	/	/
c1ccc(-c2c[n+]3c(n2-c2ccccc2)SCC3)cc1	61*	-1	-20	/	66*
COc1cc(/C=N/NC(=O)c2ccc(COc3cc(C)ccc3C(C)C)cc2)cc(OC)c1O	2	5	-33	14	-3
Cc1c(C(=O)OCC(=O)N2CC(=O)Nc3ccccc32)oc2ccccc12	5	2	-35	13	-1
CCSc1nnc2ccc(-c3ccco3)nn12	2	0	-22	-11	-2
COC(CNC(=O)CCc1c(C)nc2c(-c3ccc(F)cc3)c(C)nn2c1C)OC	5	-2	-22	55*	0
CCOC(=O)Cc1nnc(NC(=O)c2ccccc2OC)s1	0	1	6	-8	-3
OCCN1CCN(Cc2cc(Cl)c3cccnc3c2O)CC1	0	-3	-15	0	-5
Cc1cc(NC(=S)N(CCCN2CCN(C)CC2)Cc2ccco2)ccc1Cl	27*	-5	-16	-16	35*
CCCOC(=O)C[N+](C)(C)CCOC1CC2CCC1(C)C2(C)C (stereo not drawn)	46*	2	24	/	30*
Cc1ccc2nc(NC(=O)C3CCN(S(=O)(=O)c4cc([N+](=O)[O-])ccc4Cl)CC3)sc2c1	38*	2	14	9	37*
Cc1cccc(C)c1Nc1nnc(SCc2cc([N+](=O)[O-])cc3c2OCOC3)s1	3	0	-31	48*	-1
CCNc1ccc(C(=O)NN=C2CCCC2)cc1[N+](=O)[O-]	6	-5	3	65*	1
COC(=O)N/N=C/c1cc(Br)ccc1O	10	2	-21	2	3
Cc1ccc(NC(=S)N/N=C/c2c(Cl)cccc2Cl)c(C)c1	72*	13	18	95*	70*
COc1cccc(-c2nnc(Nc3nc4c(F)cccc4s3)o2)c1	2	-3	-74	-49	0
ON/C=N/C(=S)Nc1ncc(C(F)(F)F)cc1Cl	62*	3	-64	2	56*
O=C(Cc1ccccc1)NCc1ccc(-n2cccc2)cc1	5	5	-20	1	8
CCCCCCOC(=O)C[N+](C)(C)CCOC1CC2CCC1(C)C2(C)C (stereo not drawn)	80*	-5	-20	10	89*
CC1CCCCN1C(=O)c1cc2ccccc2cc1O (stereo not drawn)	/	9	-15	/	/
CC(C)c1ccc(C(C(=O)NC2CCCC2)N(C(=O)c2csnn2)C2CC2)cc1 (stereo not drawn)	/	-6	-8	/	/
CC(C)(CO)NS(=O)(=O)c1ccc2c(c1)Cc1cc(S(=O)(=O)NC(C)(C)CO)ccc1-2	/	0	-5	/	/
O=C(COc1ccc(S(=O)(=O)Nc2ccccc2)cc1)NCc1ccncc1	54*	-5	-3	14	-5
CC(=O)c1cccc(S(=O)(=O)NCC(C)(C)N2CCOCC2)c1	/	0	-11	/	/
O=Cc1ccc(Oc2cnccn2)cc1	-2	-4	-7	76*	-2
SMILES	BaF3 parental	IEC-6 cytotox	KLF5 inhibitor	APP transl inh	Ba/F3 V617F tox
COc1ccc(CNC(=O)[C@@H](NC(=O)C2CCN(C(=O)[C@@H](N)CCSC)CC2)C(C)C)cc1	/	-2	-16	/	/
CC(SCc1ccccc1)C(=O)Nc1ccc(F)cc1 (stereo not drawn)	5	-1	-22	-4	1
Cc1ccc(C)c(S(=O)(=O)/N=C2\C=C(NS(=O)(=O)c3ccccc3)C(=O)c3ccccc32)c1	/	-1	10	/	/
CN1/C(=C/C(=O)c2nc(S(C)(=O)=O)ncc2Cl)C(C)(C)c2ccccc21	92*	-4	-30	57*	87*
CC(C)N1CC(C(=O)Nc2ccc(C#N)cc2)CC1=O (stereo not drawn)	/	2	-18	/	/
C[N+]1(CC(=O)NNc2c3ccccc3nc3ccccc23)CCOCC1	29*	1	9	-17	17
CN(C)c1ccc(/C=C(\C#N)c2ccccc2)cc1	76*	74*	-17	/	83*
COc1ccc(C(C)NC(=O)c2ccncc2)cc1 (stereo not drawn)	/	-7	5	/	/
CC1CCC(C(C)C)C(OC(=O)C[n+]2cc(-c3ccc(Cl)cc3)n3c2CCC3)C1 (stereo not drawn)	-2	6	-119	/	0
COc1ccc(C(=O)C2CCN(C(=S)NCCc3ccc(OC)c(OC)c3)CC2)cc1	3	6	3	11	2
CCC/C=N/Nc1nnc(Cc2ccc(OC)c(OC)c2)c(=O)[nH]1	/	2	0	/	/
Cc1ccc(-c2csc(=Nc3cccnc3)n2CCCN2CCCC2=O)cc1C	54*	-2	24	11	64*
Cc1ccc2c(c1)c1ccc3c(c1n2C)C(=O)C=CC3=O	1	4	-10	/	1
CCOC(=O)COc1ccc2ccccc2c1/C=C/[N+](=O)[O-]	6	3	-6	62*	1
CCOc1ccc(CCNC(=O)C2CCN(S(=O)(=O)N3CCCCC3)CC2)cc1OCC	93*	-1	-16	2	-1
COc1ccc(C(=O)NCc2ccccn2)cc1	6	2	2	-8	0
Cn1cc(/C=N/n2cnc3scc(-c4ccccc4)c3c2=O)c2ccccc21	5	1	-27	92*	2
N#Cc1c(NC(=S)NC(=O)c2ccccc2)sc2c1CCCC2	1	-5	-28	-38	-3
CN(C)c1ccc(N=C/C=C2\N(C)c3ccccc3C2(C)C)cc1	11	3	-116	-143	2
CCCCCCN1C2=NCCCN2c2ccccc21	2	-4	-11	/	-1
Cc1ccc(C)c(-n2c3nc(=O)[nH]c(=O)c-3cc3cc([N+](=O)[O-])ccc32)c1	56*	14	5	91*	16
Fc1ccc(/C=C2\CCCC3=C2Nc2ncnn2C3c2ccc(F)cc2)cc1 (stereo not drawn)	6	-5	-4	56*	-1
Cc1sc2ncnc(Sc3nnnn3-c3ccccc3)c2c1C	4	2	-20	5	-2
COc1ccc(NS(=O)(=O)c2ccc(N3CCOCC3)c(NC(=O)c3ccccc3Cl)c2)cc1	42*	2	6	-2	43*
C=CCNc1nc(Cl)nc(NC2CCCCC2)n1	/	2	-21	/	/
CCOc1cc(/C=N/n2nnnc2N)ccc1OCc1c(C)no[n+]1[O-]	97*	11	-39	9	2
CC(C)c1csc(CN2CCC(n3nccc3NC(=O)Cc3ccccc3)CC2)n1	/	2	-15	/	/
CNC(=O)COc1ccc(S(=O)(=O)Nc2ccc(OC)cc2)cc1	90*	5	-4	-42	1
COc1ccc(CC(=O)N2CCN(c3ccccc3OC)CC2)cc1OC	/	5	-12	/	/
NNC(=O)CCc1c[nH]c2ccccc12	1	2	-21	-2	-3

Bioassay records from PubChem.
